Values joined by “and” are separate entries in the source; they are usually repeats but may differ in a detail not shown here. Identical values can stand only once. The campaign covered roughly 5,500 compounds. About 2,000 (36%) were called active. Another 18% or so got no clear call; they are omitted. Cut-off read from the data, not from the text of the source: active = normalized growth mostly below about 0.91 (no sharp cut-off); inconclusive = no clear call, values can overlap the other calls; inactive = mostly above about 0.92. This is one part of the list.
Experiment: chemical genetic growth profiling, strain panel (AID 1159580);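 note: tested at 20 µM; growth read once vehicle control cultures reached saturation at 30 °C; 1 = growth at the plate median or of vehicle wells; lower values mean less growth of the strain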
Settings: S. cerevisiae deletion strains, growth OD

Measured: normalized growth

CCOC(N)=O
inactive: locus YAL013W, strain DEP1, stronger effect = lower value 0.999 | locus YAL021C, strain ccr4, stronger effect = lower value 0.989 | locus YAL026C, strain drs2, stronger effect = lower value 1 | locus YAL030W, strain snc1, stronger effect = lower value 0.994 | locus YBL061C, strain skt5, stronger effect = lower value 0.997 | locus YBR009C, strain hhf1, stronger effect = lower value 0.987 | locus YBR021W, strain FUR4, stronger effect = lower value 0.97 | locus YBR023C, strain chs3, stronger effect = lower value 0.993 | locus YBR171W, strain sec66, stronger effect = lower value 0.99 | locus YBR229C, strain ROT2, stronger effect = lower value 0.999 | locus YBR231C, strain swc5, stronger effect = lower value 0.995 | locus YBR279W, strain paf1, stronger effect = lower value 0.991 | locus YCL011C, strain gbp2, stronger effect = lower value 0.988 | locus YCL016C, strain dcc1, stronger effect = lower value 1 | locus YCL029C, strain bik1, stronger effect = lower value 1.01 | locus YCL061C, strain MRC1, stronger effect = lower value 0.995 | locus YCL069W, strain vba3, stronger effect = lower value 0.997 | locus YCR088W, strain abp1, stronger effect = lower value 1 | locus YDL005C, strain med2, stronger effect = lower value 0.986 | locus YDL035C, strain GPR1, stronger effect = lower value 1.01 | locus YDL040C, strain nat1, stronger effect = lower value 0.989 | locus YDL074C, strain BRE1, stronger effect = lower value 1 | locus YDL101C, strain DUN1, stronger effect = lower value 1 | locus YDL134C, strain PPH21, stronger effect = lower value 1.01 | locus YDL185W, strain tfp1, stronger effect = lower value 1.01 | locus YDL192W, strain arf1, stronger effect = lower value 1.01 | locus YDR001C, strain nth1, stronger effect = lower value 1 | locus YDR069C, strain doa4, stronger effect = lower value 0.985 | locus YDR101C, strain arx1, stronger effect = lower value 1 | locus YDR137W, strain rgp1, stronger effect = lower value 1.01 | locus YDR150W, strain NUM1, stronger effect = lower value 1 | locus YDR159W, strain sac3, stronger effect = lower value 0.984 | locus YDR162C, strain NBP2, stronger effect = lower value 0.973 | locus YDR195W, strain ref2 0.933 | locus YDR297W, strain sur2, stronger effect = lower value 0.992 | locus YDR318W, strain mcm21, stronger effect = lower value 1.02 | locus YDR334W, strain swr1, stronger effect = lower value 1 | locus YDR335W, strain msn5, stronger effect = lower value 0.997 | locus YDR388W, stronger effect = lower value 1.01 | locus YDR392W, strain spt3, stronger effect = lower value 0.997 | locus YDR502C, strain sam2, stronger effect = lower value 1 | locus YEL003W, strain gim4, stronger effect = lower value 0.997 | locus YEL037C, strain rad23, stronger effect = lower value 1.01 | locus YEL061C, strain CIN8 (second series), stronger effect = lower value 1.01 | locus YEL061C, strain CIN8, stronger effect = lower value 1 | locus YER015W, strain faa2, stronger effect = lower value 0.993 | locus YER016W, strain bim1, stronger effect = lower value 0.997 | locus YER110C, stronger effect = lower value 1.01 | locus YER111C, strain swi4, stronger effect = lower value 0.995 | locus YER155C, strain BEM2 (second series), stronger effect = lower value 0.994 | locus YER155C, strain BEM2, stronger effect = lower value 1 | locus YER167W, strain BCK2, stronger effect = lower value 1.01 | locus YFR010W, strain ubp6, stronger effect = lower value 0.997 | locus YGL078C, strain dbp3, stronger effect = lower value 1.01 | locus YGL086W, strain mad1, stronger effect = lower value 1.01 | locus YGL167C, strain pmr1, stronger effect = lower value 0.987 | locus YGL173C, strain kem1, stronger effect = lower value 0.982 | locus YGL227W, strain vid30, stronger effect = lower value 0.983 | locus YGL240W, strain doc1, stronger effect = lower value 0.982 | locus YGL248W, strain PDE1, stronger effect = lower value 1 | locus YGL253W, strain hxk2, stronger effect = lower value 0.993 | locus YGR078C, strain PAC10, stronger effect = lower value 0.991 | locus YGR135W, strain pre9, stronger effect = lower value 0.991 | locus YGR229C, strain SMI1, stronger effect = lower value 0.985 | locus YGR252W, strain gcn5, stronger effect = lower value 1.08 | locus YHR013C, strain ard1, stronger effect = lower value 0.975 | locus YHR027C, strain rpn1, stronger effect = lower value 0.997 | locus YHR030C, strain SLT2, stronger effect = lower value 1.01 and 0.987 | locus YHR079C, strain IRE1 (second series), stronger effect = lower value 1.01 | locus YHR079C, strain IRE1, stronger effect = lower value 0.983 | locus YHR094C, strain hxt1, stronger effect = lower value 1 | locus YHR129C, strain ARP1, stronger effect = lower value 1.01 | locus YHR142W, strain chs7, stronger effect = lower value 0.995 | locus YHR200W, strain rpn10, stronger effect = lower value 1.01 | locus YIL066C, strain RNR3, stronger effect = lower value 1.03 | locus YIL073C, strain SPO22, stronger effect = lower value 1.06 | locus YIL125W, strain kgd1, stronger effect = lower value 1 | locus YIR030C, strain dcg1, stronger effect = lower value 1 | locus YJL092W, strain hpr5, stronger effect = lower value 0.995 | locus YJL095W, strain BCK1 (second series), stronger effect = lower value 0.992 | locus YJL095W, strain BCK1, stronger effect = lower value 1.01 and 0.996 | locus YJL115W, strain asf1, stronger effect = lower value 0.999 | locus YJL129C, strain trk1, stronger effect = lower value 1 | locus YJL134W, strain LCB3, stronger effect = lower value 1.01 | locus YJL154C, strain vps35, stronger effect = lower value 1 | locus YJL164C, strain tpk1, stronger effect = lower value 0.991 | locus YJL166W, strain qcr8, stronger effect = lower value 0.99 | locus YJL168C, strain set2, stronger effect = lower value 1.02 | locus YJL187C, strain SWE1 (second series), stronger effect = lower value 1.02 | locus YJL187C, strain SWE1, stronger effect = lower value 0.997 | locus YJR043C, strain POL32, stronger effect = lower value 1.02 | locus YJR066W, strain TOR1, stronger effect = lower value 0.959
